Screening results: PubChem BioAssay, several laboratories
tim10-1 inh – tim10-1 yeast growth inhibition; S. cerevisiae tim10-1 ts strain growth, BacTiter-Glo, 24 h; inhibition, % at 20 µM; actives 2.2% (n = 330,000);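 active = inhibition of at least 40%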;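 note: mutant grown at 25 °C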
tim23-1 inh – inhibits growth of tim23-1 mutant yeast | actives 1.3% (n = 330,000) | S. cerevisiae tim23-1 growth, BacTiter-Glo luminescence, 24 h | inhibition, % at 20 µM | AID 463212;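 active = growth inhibition of the mutant yeast at or above 50%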;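 note: temperature-sensitive mutant grown at 25 °C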
PfHsp90 yeast 2 – growth inhibition of yeast expressing Plasmodium Hsp90; AID 504621; S. cerevisiae expressing PfHsp90, BacTiter-Glo ATP, 48 h; yeast lacking PDR1 and PDR3 efflux regulators; actives 0.32% (n = 310,000); inhibition, % at 9.4 µM;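 active = every replicate shows inhibition above about 80%, whatever the replicate mean, limit read from the data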
TIM10 inh – growth inhibitors of TIM10 yeast strain; actives 1.4% (n = 330,000); inhibition, % at 10 µM; S. cerevisiae TIM10 strain growth, BacTiter-Glo luminescence, 24 h;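 active = inhibition of 40% or more at the single tested concentration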;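 note: wild-type TIM10 isogenic control strain grown at permissive 25 °C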
NLRP3 yeast inh – NALP3 inhibition in yeast | inhibition, % at 10 µM | actives 0.39% (n = 330,000) | Yeast reconstituted NLRP3/ASC/caspase-1, beta-gal luminescence, 24 h | AID 2825;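 active = inhibition of 50% or more; inactive = inhibition below 50%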
NALP1 yeast inh – NALP1 inhibition; S. cerevisiae NALP1/ASC/caspase-1 growth, X-gal OD620, 72 h; inhibition, % at 10 µM; actives 0.61% (n = 280,000); AID 2071; in the data active = inhibition mostly above about 24%, no sharp cut-off; inactive = mostly below about 32%
tim10-1 conf – tim10-1 yeast growth inhibition, confirmed; shares compounds with tim10-1 inh; S. cerevisiae tim10-1 ts strain growth, BacTiter-Glo, 24 h; inhibition, % at 20 µM; actives 56% (n = 7,400); AID 463213;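 active = inhibition of yeast growth at or above a set limit in either of two repeat tests at 20 µM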;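 note: tim10-1 mutant grown at permissive 25 °C to find synthetic lethal compounds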
tim10 confirm – confirmation of TIM10 yeast growth inhibitors; shares compounds with TIM10 inh; S. cerevisiae tim10 strain growth, BacTiter-Glo luminescence, 24 h; inhibition, % at 10 µM; actives 63% (n = 4,600); AID 463215;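 active = inhibition of yeast growth at or above a set limit in either of two replicates at 10 µM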; note: this counterscreen used the strain with wild-type TIM10
tim23-1 conf – tim23-1 yeast growth inhibition, confirmed; S. cerevisiae tim23-1 growth, BacTiter-Glo luminescence, 24 h; actives 83% (n = 4,400); inhibition, % at 20 µM; AID 463218; shares compounds with tim23-1 inh;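 active = inhibition above about 39% in either of two replicate wells at 20 µM, limit read from the data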;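 note: temperature-sensitive tim23-1 mutant grown at 25 °C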
Each line names hits and unclear results; the compound was inactive in the other large screens (follow-up assays come after a bar, where shown). An excerpt weighted towards active compounds, which were near 4.1% of everything screened.

CCCNC(=O)c1nnsc1S(=O)c1ccc(Cl)cc1 (stereo not given)	tim10-1 inh 91, tim23-1 inh 82, PfHsp90 yeast 2 105, TIM10 inh 83, NALP1 yeast inh 103 | tim10-1 conf 87 | tim10 confirm 96 | tim23-1 conf 91
COc1ccc(OC)c(C2C(C#N)=C(N)Oc3c2c(C)nn3-c2cccc(Cl)c2)c1 (stereo not given)	tim10-1 inh 45.7, tim23-1 inh 50.8, TIM10 inh 44.0 (no result: PfHsp90 yeast 2) | tim10-1 conf inactive | tim10 confirm inactive | tim23-1 conf 50.1
N/C(=N\OC(=O)c1cccs1)c1ccc(Cl)cc1	tim10-1 inh 69, tim23-1 inh 82, TIM10 inh 84 (no result: PfHsp90 yeast 2, NALP1 yeast inh) | tim10-1 conf 53 | tim10 confirm 84 | tim23-1 conf 91
COC(=O)c1ccc(OC(=O)c2ccncc2)cc1O	none
CC(C)[C@H](N[C@@H](C)c1ccccc1)c1c(O)ccc2ccccc12	tim10-1 inh 45.0, tim23-1 inh 50.4 | tim10-1 conf 35.1 | tim23-1 conf 40.0
COc1ccc(C(=O)n2cc(C(=O)c3cc(C)ccc3O)cn2)cc1OC	none
Cc1ccc(S(=O)(=O)N(C)C)cc1NC(=O)C(C)N(C)CCOc1ccc(Cl)cc1 (stereo not given)	none
Cc1ccc2nc(SCc3ccc([N+](=O)[O-])cc3)[nH]c2c1	tim10-1 inh 42, tim23-1 inh 79, TIM10 inh 55 | tim10-1 conf 42 | tim10 confirm inactive | tim23-1 conf 79
CCOC(=O)N1CCN(c2cc3[nH]c(=S)[nH]c3cc2F)CC1	none (no result: NALP1 yeast inh)
CNC(=O)c1nnsc1S(=O)c1ccc(Cl)cc1 (stereo not given)	tim10-1 inh 70, tim23-1 inh 52, TIM10 inh 77, NALP1 yeast inh 93 | tim10-1 conf 68 | tim10 confirm 73 | tim23-1 conf 51
COc1ccc(OC)c(C2C=C(C34CC5CC(CC(C5)C3)C4)NC(=S)N2)c1 (stereo not given)	tim10-1 inh 47, TIM10 inh 41 | tim10-1 conf inactive | tim10 confirm inactive
COc1cccc(CNC(=O)Cn2ncc3c(=O)oc4ccccc4c32)c1	none (no result: NALP1 yeast inh)
O=C(O)c1ccc(N/N=C/c2c[nH]c3ccccc23)cc1	none
COc1ccc(S(=O)(=O)N=C2C=C(C)C(=O)C(C)=C2)cc1	none
CCCCNC(=O)c1cccc(S(=O)(=O)N2CC3(C)CC2CC(C)(C)C3)c1 (stereo not given)	tim10-1 inh 50, tim23-1 inh 59 (no result: NALP1 yeast inh) | tim10-1 conf 48 | tim23-1 conf 54
COc1cccc(-c2nn(C)c3sc(C(=O)Nc4ccc5c(c4)OCCO5)cc23)c1	none
N/C(CC(=O)Nc1ccc(F)c(Cl)c1)=N\OC(=O)c1cccs1	tim10-1 inh 54, tim23-1 inh 73, TIM10 inh 81 | tim10-1 conf 37 | tim10 confirm 86 | tim23-1 conf 83
Cc1ccc(C(=O)O/N=C2\CC3CCC2(C)C3(C)C)cc1 (stereo not given)	tim10-1 inh 67, tim23-1 inh 66, TIM10 inh 76 | tim10-1 conf 67 | tim10 confirm 75 | tim23-1 conf 68
Cc1ccc(S(=O)(=O)c2c(C)nn(C(C)(C)C)c2OC(=O)c2ccco2)cc1	tim10-1 inh 47, tim23-1 inh 64 | tim10-1 conf 32 | tim23-1 conf 46
Cc1nc(Nc2cccc(F)c2)c2oc3ccccc3c2n1	tim10-1 inh 44, tim23-1 inh 55 | tim10-1 conf inactive | tim23-1 conf 60
N#C/C(N=Nc1ccccc1O)=N\Nc1ccccc1O	tim10-1 inh 65, tim23-1 inh 82 (no result: NALP1 yeast inh) | tim10-1 conf 60 | tim23-1 conf 66
Cc1ccc(CNC(=O)[C@H](Cc2ccccc2)NC(=O)C2CCNCC2)cc1	none
CNC(=S)Nc1cccc(S(=O)(=O)NCc2ccco2)c1	none (no result: PfHsp90 yeast 2, NALP1 yeast inh)
O=C(c1ccccc1)c1c[nH]cc1-c1ccccc1	none
O=C(Nc1c(C(=O)Nc2cccc(F)c2)oc2ccccc12)c1ccc2c(c1)OCO2	none
CCCNC(=O)c1nnsc1S(=O)(=O)c1ccc(Cl)cc1	tim10-1 inh 75, tim23-1 inh 64, PfHsp90 yeast 2 105, TIM10 inh 76, NALP1 yeast inh 104 | tim10-1 conf 66 | tim10 confirm 70 | tim23-1 conf 63
COc1cccc(/C=N/NC(=O)CNC(=O)c2ccc3c(c2)OCCO3)c1O	none
S=C(NCCc1ccccc1)Nc1ccccc1Cl	none
CCOc1ccccc1CNc1ccc(O)cc1	none (no result: tim10-1 inh, tim23-1 inh, TIM10 inh, NLRP3 yeast inh)
COc1cccc(C=NNc2nc3ccccc3s2)c1OC	none (no result: tim10-1 inh, tim23-1 inh, TIM10 inh, NLRP3 yeast inh, NALP1 yeast inh)
Cc1[nH]n(C(N)=S)c(=O)c1N=Nc1ccc([N+](=O)[O-])cc1Cl	tim10-1 inh 45, tim23-1 inh 58 | tim10-1 conf 52 | tim23-1 conf 67
CCNS(=O)(=O)c1ccc(NC(=S)N2CCc3ccccc32)cc1	none
Cc1ccc(S(=O)c2snnc2C)cc1 (stereo not given)	none
CC1CCCN(S(=O)(=O)c2ccc(C(=O)Nc3nnc(C4CC4)o3)cc2)C1 (stereo not given)	tim10-1 inh 45.7, tim23-1 inh 52.7 (no result: PfHsp90 yeast 2) | tim10-1 conf inactive | tim23-1 conf inactive
Cc1ccnc(Nc2nc(-c3sc(C)nc3C)cs2)c1	tim10-1 inh 48, tim23-1 inh 82 (no result: NALP1 yeast inh) | tim10-1 conf inactive | tim23-1 conf 58
Cc1cccc(N=Cc2cc(Br)cc(Cl)c2O)c1	tim10-1 inh 50.3, tim23-1 inh 72.7 | tim10-1 conf inactive | tim23-1 conf 83.6
N#CC(c1ccccc1O)N1N=C(c2ccccc2)CC1c1ccccc1 (stereo not given)	none
COC(=O)c1cccc2c1-c1ccccc1/C2=N/O	tim10-1 inh 59, tim23-1 inh 65 | tim10-1 conf 38 | tim23-1 conf 56
CC(=O)c1cccc(NC(=O)C2C(c3ccccc3)C2(Cl)Cl)c1 (stereo not given)	tim10-1 inh 44.5, TIM10 inh 41.5 | tim10-1 conf inactive | tim10 confirm inactive
Cc1ccc(C)c(/C=C2\N=C(c3ccccc3F)OC2=O)c1	tim10-1 inh 40, tim23-1 inh 53, TIM10 inh 46 | tim10-1 conf 57 | tim10 confirm 53 | tim23-1 conf 54
